High-throughput results deposited in PubChem BioAssay by The Scripps Research Institute Molecular Screening Center.
An excerpt weighted towards active compounds, which were near 3.4% of everything screened.
TEAD-YAP block – TEAD-YAP interaction inhibition; inhibition, % at 9.12 µM; HEK-TIYL cells, TEAD-Gal4/YAP UAS-luciferase luminescence; hit rate 1.4% among 640,000; in the data active means inhibition above about 32%;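 further: 0% = median of test compound wells and 100% = reference inhibitor wells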
GPR151 activ – human GPR151 activation. activation, % at 11.2 µM. hit rate 1% among 650,000. PathHunter beta-arrestin GPR151 cells, luminescence. Q8TDV0; in the data active means activation above about 4.9%;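 further: 0% = median of compound wells and 100% = cells with positive control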
FBW7 activator – activators of human E3 ligase FBW7 | AlphaScreen FBW7–phospho-cyclin E peptide binding, activator screen | normalized activity (activation), % at 26.1 µM | hit rate 0.13% among 650,000 | AID 1259310; in the data active means normalized activity above about 1.9%;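 further: purified mutant Fbw7 with reduced substrate affinity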
MITF primary – inhibitors of human MITF; AID 1259374; AlphaScreen MITF homodimerization, bead proximity signal; hit rate 0.91% among 650,000; inhibition, % at 2.6 µM; O75030; in the data active means inhibition above about 50%;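 further: 0% = vehicle wells with protein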
Target sequence (O75030 whole entry, looked up): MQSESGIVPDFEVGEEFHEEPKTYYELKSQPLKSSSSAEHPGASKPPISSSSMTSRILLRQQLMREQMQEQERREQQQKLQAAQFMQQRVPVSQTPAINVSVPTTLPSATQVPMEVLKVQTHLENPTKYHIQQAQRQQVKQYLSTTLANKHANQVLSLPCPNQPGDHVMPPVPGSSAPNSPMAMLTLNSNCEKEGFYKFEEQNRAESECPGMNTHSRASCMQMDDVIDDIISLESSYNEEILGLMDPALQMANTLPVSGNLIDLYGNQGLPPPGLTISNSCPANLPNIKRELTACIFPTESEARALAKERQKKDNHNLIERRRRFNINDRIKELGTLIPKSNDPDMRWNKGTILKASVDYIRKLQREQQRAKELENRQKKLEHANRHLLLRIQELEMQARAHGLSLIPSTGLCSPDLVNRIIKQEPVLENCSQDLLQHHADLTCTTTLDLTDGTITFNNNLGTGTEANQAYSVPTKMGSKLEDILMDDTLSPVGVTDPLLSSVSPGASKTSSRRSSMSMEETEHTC
GPR151 confirm – human GPR151 activation, confirmation screen; shares compounds with GPR151 activ; GPR151 PathHunter beta-arrestin cells, luminescence, 90 min; % of EA-reagent control over plate median; activation, % at 11.2 µM; 6,700 tested, under 10 active; AID 1508609;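 active means mean percent activation across replicates above the confirmation screen cutoff of 4.91%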
GPR119 counter – activates human GPR119 in a GPR151 counter-screen | shares compounds with GPR151 activ | GPR119 PathHunter beta-arrestin cells, luminescence, 90 min; 0 = compound-well median, 100 = enzyme-acceptor control | activation, % at 11.2 µM | hit rate 0.3% among 6,700 | AID 1508611;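 active means mean percent activation in the counterscreen above 29.09%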;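 further: counterscreen on off-target GPR119 to flag nonselective hits from the GPR151 activator screen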
* hit, by the source's call; / = no result given; ! = not active in a repeat.

SMILES | TEAD-YAP block | GPR151 activ | FBW7 activator | MITF primary | GPR151 confirm | GPR119 counter
CCOc1cc(C#N)ccc1OCC(=O)NC(C)c1ccccc1 (stereo unspecified) | 1.7 | 13.4* | 0.0 | 5.7 | 0.1 | 5.3
CC1(C)c2ssc(=S)c2-c2ccccc2N1C(=O)C1CC1 | -5.0 | 0.0 | -0.1 | 5.9 | / | /
CCOC(=O)C1=C(C)N(C)C(SC)=NC1c1ccco1 (stereo unspecified) | -2.4 | 6.4* | 0.1 | 8.6 | 1.2 | 5.4
COCCCNc1nc2nonc2nc1N(C)Cc1ccccn1 | -5.7 | -0.3 | 0.1 | -8.7 | / | /
CC(=O)Nc1cc(-c2cccc(Br)c2)nn1-c1ccccc1 | 6.2 | 5.3* | -0.1 | 6.3 | -0.9 | -4.4
CC(=O)c1cccc(NC(=O)c2cc3nc(-c4ccc(C)cc4)cc(C(F)(F)F)n3n2)c1 | 2.9 | 1.2 | 0.0 | -1.3 | / | /
Cc1cc(NS(=O)(=O)c2ccc3c(c2)OCCN3C)ccc1Br | 4.6 | 9.0* | -0.1 | 3.8 | -0.4 | -7.5
CC(OC(=O)c1cc(-c2ccc(Cl)cc2)nc2ccccc12)C(N)=O (stereo unspecified) | 7.8 | 1.6 | -0.2 | -0.2 | / | /
O=C(CSc1cccc[n+]1[O-])N1CCCCCC1 | 1.9 | 2.4 | 0.1 | 2.4 | / | /
CCOc1ccc(C2C=C(c3ccc(F)cc3)Nc3nnnn32)cc1 (stereo unspecified) | -15.8 | 3.3 | 0.1 | -14.1 | / | /
CC(=O)c1cccc(NC(=O)C(C)N2C(=O)C3C4C=CC(C5CC45)C3C2=O)c1 (stereo unspecified) | 7.4 | 0.4 | -0.1 | 12.3 | / | /
O=C(Nc1ccccc1N1CCCC1)c1ccccc1[N+](=O)[O-] | -1.3 | 5.8* | 0.3 | 2.9 | 0.7 | 5.6
O=C(O)CCCCCN1C(=O)C(O)=C(C(=O)/C=C/c2ccccc2)C1c1ccccc1Cl (stereo unspecified) | 5.6 | 5.0* | -0.1 | -9.1 | 0.6 | 11.3
CC(C)(Sc1cc(C(C)(C)C)c(O)c(C(C)(C)C)c1)Sc1cc(C(C)(C)C)c(O)c(C(C)(C)C)c1 | -2.5 | 11.4*! | -0.1 | 2.0 | -0.5 | 4.3
OC(COc1ccc(Br)cc1)CN1CCN(Cc2ccc3c(c2)OCO3)CC1 (stereo unspecified) | 11.7 | -1.3 | -0.1 | 1.1 | / | /
O=C(CCl)Nc1c(C(O)(C(F)(F)F)C(F)(F)F)ccc2ccccc12 | 12.4 | 1.5 | -0.2 | 0.0 | / | /
FC(F)(F)c1nnc2c3ccccc3nc(-c3ccccc3)n12 | 2.7 | 1.5 | -0.1 | 8.6 | / | /
CCN(CC)S(=O)(=O)c1ccc(N/N=C/c2ccc[nH]2)c([N+](=O)[O-])c1 | -8.2 | 0.6 | -0.3 | -2.7 | / | /
CCNc1ccc(C(=O)OCC(=O)OC(C)(C)C)cc1[N+](=O)[O-] | -1.3 | 0.1 | -0.3 | 5.0 | / | /
CCOC(=O)C1=C(c2ccccc2)OC(N)=C(C#N)C1c1cccc(Cl)c1 (stereo unspecified) | -2.8 | -0.8 | 0.0 | -0.1 | / | /
COc1ccc(-c2nnc(SCC(=O)c3ccccc3F)o2)cc1 | -21.3 | -1.3 | 0.1 | 13.4 | / | /
Cn1c(=O)n(C)c2cc(NC(=O)Cn3c(=O)n(C)c4ncccc43)ccc21 | -1.9 | 1.1 | -0.3 | -5.7 | / | /
COc1ccc(CCn2c(SCc3ccc(C)cc3)nc3ccsc3c2=O)cc1OC | 2.8 | -0.6 | 0.0 | 11.7 | / | /
CCCNC(=O)c1csc(-c2c(C)nn(C)c2C)n1 | -4.8 | 5.2* | 0.0 | 27.0 | 0.1 | 10.1
COc1cc(C(=O)N2CCCCC2)cc(Cl)c1OC | -5.5 | 6.8* | -0.1 | -1.8 | 0.4 | 6.1
CC(C)Oc1ccc(CN2CCCC(CO)(Cc3ccccc3)C2)cc1CO (stereo unspecified) | 2.3 | 5.0* | 0.7 | 9.6 | -1.0 | -6.9
COc1ccc(CNC(=O)c2ccc(NS(C)(=O)=O)cc2)cc1 | 3.8 | 4.9* | -0.1 | -2.2 | 0.7 | 11.7
CCCOC(=O)C1=C(C)NC2=C(C(=O)CCC2)C1c1cc(Br)c(O)c(OCC)c1 (stereo unspecified) | -2.7 | -0.5 | 0.2 | 13.4 | / | /
CC(C)c1ccccc1OCC(=O)Nc1ccccc1F | 9.0 | 0.1 | 0.1 | 4.4 | / | /
